Screen size: about 5,500 compounds; about 2,000 (36%) were called active. Roughly 18% stayed inconclusive and do not appear here. No stated cut-off is given here; in the data, active means normalized growth mostly below about 0.91 (no sharp cut-off); inconclusive means no clear call, values can overlap the other calls; inactive means mostly above about 0.92. The list shows a part of the results.
Assay: chemical genetic growth profiling, strain panel (AID 1159580);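 further: tested at 20 µM; growth read once vehicle control cultures reached saturation at 30 °C; 1 = growth at the plate median or of vehicle wells; lower values mean less growth of the strain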
Details: growth OD

Measured: normalized growth

CC(C(=O)O)c1ccc(N2Cc3ccccc3C2=O)cc1 (configuration not stated)
active: S. cerevisiae deletion strains, locus YNL322C, strain KRE1 (second series), hits give low values 0.818
inactive: S. cerevisiae deletion strains, locus YKL009W, strain mrt4, hits give low values 0.998 | S. cerevisiae deletion strains, locus YKL068W, hits give low values 1 | S. cerevisiae deletion strains, locus YKL085W, strain MDH1 (second series), hits give low values 0.99 | S. cerevisiae deletion strains, locus YKL085W, strain MDH1, hits give low values 0.99 | S. cerevisiae deletion strains, locus YKL160W, strain elf1, hits give low values 0.986 | S. cerevisiae deletion strains, locus YKL190W, strain CNB1, hits give low values 1.01 | S. cerevisiae deletion strains, locus YKR001C, strain vps1, hits give low values 0.976 | S. cerevisiae deletion strains, locus YKR026C, strain gcn3, hits give low values 0.986 | S. cerevisiae deletion strains, locus YKR091W, strain srl3, hits give low values 0.983 | S. cerevisiae deletion strains, locus YLL001W, strain dnm1, hits give low values 0.96 | S. cerevisiae deletion strains, locus YLL026W, hits give low values 0.988 | S. cerevisiae deletion strains, locus YLL041C, strain sdh2, hits give low values 0.99 | S. cerevisiae deletion strains, locus YLR027C, strain aat2, hits give low values 0.985 | S. cerevisiae deletion strains, locus YLR039C, strain RIC1, hits give low values 0.994 | S. cerevisiae deletion strains, locus YLR058C, strain SHM2, hits give low values 1.01 | S. cerevisiae deletion strains, locus YLR102C, strain apc9, hits give low values 0.992 | S. cerevisiae deletion strains, locus YLR113W, strain HOG1, hits give low values 0.984 | S. cerevisiae deletion strains, locus YLR221C, strain rsa3, hits give low values 0.928 | S. cerevisiae deletion strains, locus YLR258W, strain gsy2, hits give low values 0.976 | S. cerevisiae deletion strains, locus YLR262C, strain YPT6 (second series), hits give low values 0.966 | S. cerevisiae deletion strains, locus YLR262C, strain YPT6, hits give low values 1.03 | S. cerevisiae deletion strains, locus YLR268W, strain sec22, hits give low values 0.997 | S. cerevisiae deletion strains, locus YLR320W, strain mms22, hits give low values 0.918 | S. cerevisiae deletion strains, locus YLR330W, strain CHS5, hits give low values 1.01 | S. cerevisiae deletion strains, locus YLR342W, strain FKS1 (second series), hits give low values 1.01 | S. cerevisiae deletion strains, locus YLR342W, strain FKS1, hits give low values 0.981 | S. cerevisiae deletion strains, locus YLR357W, strain rsc2, hits give low values 0.957 | S. cerevisiae deletion strains, locus YLR370C, strain arc18, hits give low values 0.974 | S. cerevisiae deletion strains, locus YLR371W, strain rom2, hits give low values 0.995 | S. cerevisiae deletion strains, locus YLR384C, strain iki3, hits give low values 0.984 | S. cerevisiae deletion strains, locus YLR418C, strain cdc73, hits give low values 0.951 | S. cerevisiae deletion strains, locus YML016C, strain PPZ1, hits give low values 1.02 | S. cerevisiae deletion strains, locus YML032C, strain rad52, hits give low values 0.975 | S. cerevisiae deletion strains, locus YML120C, strain ndi1, hits give low values 0.934 | S. cerevisiae deletion strains, locus YML124C, strain tub3, hits give low values 0.993 | S. cerevisiae deletion strains, locus YMR058W, strain fet3, hits give low values 0.984 | S. cerevisiae deletion strains, locus YMR078C, strain ctf18, hits give low values 0.995 | S. cerevisiae deletion strains, locus YMR125W, strain sto1, hits give low values 0.973 | S. cerevisiae deletion strains, locus YMR129W, hits give low values 0.986 | S. cerevisiae deletion strains, locus YMR205C, strain PFK2, hits give low values 0.98 | S. cerevisiae deletion strains, locus YMR223W, strain ubp8, hits give low values 0.98 | S. cerevisiae deletion strains, locus YMR231W, strain pep5, hits give low values 0.988 | S. cerevisiae deletion strains, locus YMR307W, strain GAS1, hits give low values 1.07 | S. cerevisiae deletion strains, locus YNL067W, strain RPL9B, hits give low values 1.01 | S. cerevisiae deletion strains, locus YNL071W, strain lat1, hits give low values 0.999 | S. cerevisiae deletion strains, locus YNL153C, strain GIM3, hits give low values 1.01 | S. cerevisiae deletion strains, locus YNL183C, strain NPR1, hits give low values 0.941 | S. cerevisiae deletion strains, locus YNL209W, strain ssb2, hits give low values 0.973 | S. cerevisiae deletion strains, locus YNL233W, strain BNI4, hits give low values 1.01 | S. cerevisiae deletion strains, locus YNL248C, strain rpa49, hits give low values 0.968 | S. cerevisiae deletion strains, locus YNL250W, strain rad50, hits give low values 1.01 | S. cerevisiae deletion strains, locus YNL271C, strain bni1, hits give low values 0.984 | S. cerevisiae deletion strains, locus YNL298W, strain CLA4, hits give low values 0.981 | S. cerevisiae deletion strains, locus YNL307C, strain MCK1, hits give low values 0.986 | S. cerevisiae deletion strains, locus YNL322C, strain KRE1, hits give low values 1.01 | S. cerevisiae deletion strains, locus YNR049C, strain mso1, hits give low values 0.987 | S. cerevisiae deletion strains, locus YNR052C, strain pop2, hits give low values 0.989 | S. cerevisiae deletion strains, locus YOL006C, strain TOP1, hits give low values 0.975 | S. cerevisiae deletion strains, locus YOL012C, strain htz1 1.17 | S. cerevisiae deletion strains, locus YOL147C, strain pex11, hits give low values 0.991 | S. cerevisiae deletion strains, locus YOR001W, strain rrp6, hits give low values 0.981 | S. cerevisiae deletion strains, locus YOR061W, strain CKA2, hits give low values 1.02 | S. cerevisiae deletion strains, locus YOR069W, strain VPS5, hits give low values 1.01 | S. cerevisiae deletion strains, locus YOR070C, strain gyp1, hits give low values 0.982 | S. cerevisiae deletion strains, locus YOR080W, strain dia2, hits give low values 0.987 | S. cerevisiae deletion strains, locus YOR083W, strain WHI5, hits give low values 0.965 | S. cerevisiae deletion strains, locus YOR106W, strain vam3, hits give low values 0.957 | S. cerevisiae deletion strains, locus YOR136W, strain idh2, hits give low values 0.991 | S. cerevisiae deletion strains, locus YOR144C, strain elg1, hits give low values 0.995 | S. cerevisiae deletion strains, locus YOR184W, strain ser1, hits give low values 0.963 | S. cerevisiae deletion strains, locus YOR231W, strain MKK1, hits give low values 0.973 | S. cerevisiae deletion strains, locus YOR265W, strain rbl2, hits give low values 0.982 | S. cerevisiae deletion strains, locus YOR270C, strain vph1, hits give low values 1.03 | S. cerevisiae deletion strains, locus YOR290C, strain snf2, hits give low values 0.917 | S. cerevisiae deletion strains, locus YOR316C, strain cot1, hits give low values 0.998 | S. cerevisiae deletion strains, locus YPL051W, strain arl3, hits give low values 0.995 | S. cerevisiae deletion strains, locus YPL078C, strain atp4, hits give low values 0.984 | S. cerevisiae deletion strains, locus YPL106C, strain sse1, hits give low values 0.984 | S. cerevisiae deletion strains, locus YPL240C, strain hsp82, hits give low values 0.99 | S. cerevisiae deletion strains, locus YPL256C, strain CLN2, hits give low values 0.984 | S. cerevisiae deletion strains, locus YPR119W, strain clb2, hits give low values 0.993 | S. cerevisiae deletion strains, locus YPR141C, strain kar3, hits give low values 1.01 | S. cerevisiae deletion strains, locus YPR163C, strain tif3, hits give low values 0.996 | S. cerevisiae deletion strains, locus YPR167C, strain met16, hits give low values 0.982 | S. cerevisiae deletion strains, strain wtn01, hits give low values 0.987 | S. cerevisiae strains, strain wild type, hits give low values 1.01

From PubChem BioAssay AID1159580 (chemical genetic matrix, 2015)
